Activation data for 95 molecules are collected here from PubChem BioAssay AID1508602 (The Scripps Research Institute Molecular Screening Center, 2020).

The structures appear in SMILES notation. Where “and” joins values, the source holds several entries; their conditions need not be identical. Equal entries are not always repeated. Screen size: about 650,000 compounds; about 6,800 (1%) were called active. Rule as the data show it: active = activation above about 4.9%; inactive = the rest. The full list was thinned out, with actives kept by preference. More than one record can exist for a structure, and the calls need not agree.

The target in this assay is G-protein coupled receptor 151 (Homo sapiens) (UniProt Q8TDV0). The assay is described as follows: activates the human receptor GPR151, primary screen, cell-based, PathHunter beta-arrestin, luminescence (AID 1508602).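 Also: 0% = median of compound wells and 100% = cells with positive control.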 Conditions: PathHunter beta-arrestin GPR151 cells, at 11.2 µM, stronger effect = higher value.
Chain of G-protein coupled receptor 151 (Homo sapiens) (Q8TDV0 whole entry, looked up): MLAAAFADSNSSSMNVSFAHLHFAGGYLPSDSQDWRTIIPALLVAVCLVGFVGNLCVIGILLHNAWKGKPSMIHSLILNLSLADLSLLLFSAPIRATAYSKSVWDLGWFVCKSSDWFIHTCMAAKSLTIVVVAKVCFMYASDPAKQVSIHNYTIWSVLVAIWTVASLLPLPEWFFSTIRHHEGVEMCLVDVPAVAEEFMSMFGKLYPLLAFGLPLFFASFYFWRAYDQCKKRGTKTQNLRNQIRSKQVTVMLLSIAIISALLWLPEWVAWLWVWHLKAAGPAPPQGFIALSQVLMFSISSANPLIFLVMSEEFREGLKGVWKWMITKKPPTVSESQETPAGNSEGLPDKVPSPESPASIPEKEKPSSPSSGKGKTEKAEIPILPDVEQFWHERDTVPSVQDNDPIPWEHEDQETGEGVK
For `c1ccc(-c2ccccc2OCCCCNCCN2CCOCC2)cc1`, the activation is 0.194% (inactive). With `Cc1c(N=C(Nc2ccccc2)Nc2ccccc2)c(=O)n(-c2ccccc2)n1C` the figure was -0.384% (inactive); with `O=C(N/N=C\c1ccc(I)o1)c1ccc(Br)cc1`, 1.14% (inactive); with `c1ccc(-n2nnnc2NC2CCCCCC2)cc1`, -0.96% (inactive).

Consider `C=CCN(c1ccc(C(=O)Nc2ccc(Br)c(Cl)c2)cc1)S(C)(=O)=O`, for which the activation is 0.888% (inactive). With `O=C(COc1ccc(S(=O)(=O)NCCc2ccccc2)cc1)NC1CC1` the figure was 5.83% (active); with `COc1ccc(N2C(=O)CSC2c2ccccc2F)cc1Cl` (stereo not given), -0.327% (inactive). With `CNC(=O)C(=O)NCCc1ccccc1` the figure was 2.61% (inactive); with `O=C(O)/C=C/c1ccccc1Cl`, 5.27% (active); with `CCOc1ccc(-n2c(C)cn3c4c(=O)n(CC(C)C)c(=O)n(C)c4nc23)cc1`, 0.368% (inactive). In the case of `O=C(CN1C(=O)CCC1=O)NC(c1ccccc1)c1ccccc1`, the activation is -0.973% (inactive). With `COC(=O)c1cnn2c1NCN(Cc1ccccc1Cl)C2` the figure was 0.44% (inactive); with `Cc1cc(C)c(/C=C2\C(=O)Nc3ccccc32)[nH]1`, -2.18% (inactive) and 5.18% (active). With `Cc1ccc2[nH]c3c(=O)n(CC(=O)NCCC4=CCCCC4)cnc3c2c1` the figure was 0.423% (inactive); with `Cc1cn2c3c(=O)n(Cc4ccccc4)c(=O)n(C)c3nc2n1C`, 0.103% (inactive); with `Cn1c(CNc2ccc(F)cc2)c(C#N)c2ccccc21`, 0.294% (inactive). With `Cc1ccc(-c2nc(-c3ccccc3Cl)no2)cc1`, the activation is 0.675% (inactive).

With `Cc1nnc(C)n1/N=C/c1ccc(Br)cc1`, the activation is 0.537% (inactive). With `COc1ccc(CCNC(=O)Cn2cnc3sc4c(c3c2=O)CCC4)cc1OC` the figure was 0.328% (inactive).

As for `CC(C)CNC(=O)C(C)N(c1ccccc1)S(C)(=O)=O` (stereo not given), the activation is 1.91% (inactive). With `COc1cc(-c2coc3cc(O[C@@H]4O[C@H](CO)[C@@H](O)[C@H](O)[C@H]4O)c(OC)c(O)c3c2=O)cc(O)c1OC` the figure was 8.99% (active); with `C/C(=N\NC(=O)CNC(=O)c1ccccc1Br)c1ccccc1`, -0.31% (inactive); with `CCCCc1ccc(NC(=O)COC(=O)c2ccc([N+](=O)[O-])o2)cc1`, -2.13% (inactive).

`CC(NC(=O)C12CC3CC(CC(C3)C1)C2)c1ccccc1` (stereo not given): the activation was 1.54% (inactive). With `CC1CCCC(NC(=O)C2N(CCN3CCCCC3)C(=O)C3C(C(=O)Nc4cc(Cl)cc(Cl)c4)C4C=CC32O4)C1C` (stereo not given) the figure was -0.312% (inactive); with `Cc1nc(=S)[nH]c(C)c1CCC(=O)O`, 0.381% (inactive); with `CN(C)CC(C)(O)c1ccc2c(c1)CN(C(=O)c1cc(-c3ccsc3)n[nH]1)CCO2` (stereo not given), -0.659% (inactive). With `CCOC(=O)c1c(NC(=O)c2nn3c(C(F)(F)F)cc(-c4ccc(OC)cc4)nc3c2Cl)sc2c1CCCC2` the figure was 0.0805% (inactive); with `C=CCNC(=O)C(=O)NCC1OCCCN1S(=O)(=O)c1ccccc1` (stereo not given), 5.93% (active). With `COCCn1c(=NC(=O)c2c(C)cnn2C)sc2cc(Cl)ccc21` the figure was -0.961% (inactive); with `O=C(Nc1ccc2oc(-c3cccc(I)c3)nc2c1)c1cc(Br)ccc1Cl`, -0.461% (inactive); with `CCCS(=O)(=O)N1CCN=C1SCc1cccc(Cl)c1`, -1.49% (inactive). For `COC(CNC(=O)CC(NS(=O)(=O)c1ccc(C)cc1)c1ccco1)OC` (stereo not given), the activation was -0.827% (inactive). With `CCOc1ccc(S(=O)(=O)c2c[nH]c3cc(OC)c(OC)cc3c2=O)cc1` the figure was 0.157% (inactive); with `CCn1c(SCC(=O)Nc2ccccc2Cl)nnc1-c1ccccc1N`, 0.603% (inactive); with `Cc1ccc(CSCc2nnc(SCC(=O)Nc3nccs3)n2C)cc1`, 0.977% (inactive). `Cc1ccc(N2C(=O)CC(N3CCN(Cc4ccc(Cl)cc4)CC3)C2=O)cc1Cl` (stereo not given): the activation is 5.11% (active). With `CCOc1ccc(NC(=O)N(CC(C)C)CC(C)C)cc1` the figure was -1.58% (inactive). With `Cc1cccc(C(=O)OCC(=O)NC(=O)NCc2ccccc2)c1C` the figure was 0.774% (inactive); with `COc1ccc(Cl)cc1NC(=O)C1c2cc(OC)c(OC)cc2C(=O)N(C)C1c1ccc(OC)c(OC)c1` (stereo not given), 4.36% (inactive). As to `CCOc1ccc(C2C(C#N)=C(N)N(c3sc4c(c3C#N)CCCC4)C3=C2C(=O)CC(C)(C)C3)cc1` (stereo not given), the activation is -0.802% (inactive). With `O=C(CCc1ccccc1)Nc1cccc(C(=O)N2CCOCC2)c1` the figure was 11.5% (active); with `CCC(=O)Nc1cccc(Nc2nc(Cl)nc(Nc3cccc(NC(=O)CC)c3)n2)c1`, 0.686% (inactive).

Take `CN1CCN(c2ccc(-c3nc4ccc(C(=O)NCc5ccccc5)cc4s3)cc2)CC1`: the activation is -0.195% (inactive). With `Cc1cc(N2CCCC2)nc(N2CCN(C(=O)c3ccccc3Cl)CC2)n1`, the activation was 0.558% (inactive). With `COc1cc2ccccc2cc1C(=O)Nc1ccc2c3c(cccc13)CC2`, the activation is 1.02% (inactive). With `O/N=C(\C(=N\O)c1ccccc1)c1ccccc1` the figure was -0.0395% (inactive); with `COc1cc(CN2CCN(CC3CCCCC3)C(CCO)C2)ccc1O` (stereo not given), -0.725% (inactive); with `COc1cc(C2C(C(=O)Nc3ccccn3)=C(C)NC3=C2C(=O)CCC3)cc(OC)c1OC` (stereo not given), 0.722% (inactive). With `CCOc1ccccc1CNCC(C)O` (stereo not given), the activation is -1.22% (inactive). With `CCCCSC1=C(C#N)C(c2ccc(OC)cc2)C2=C(CC(C)(C)CC2=O)N1` (stereo not given) the figure was 1.78% (inactive); with `Cc1sc(NC(=O)Cc2ccc([N+](=O)[O-])cc2)c(C#N)c1-c1ccccc1`, -0.519% (inactive); with `COCCNCCOc1ccc(C(C)(C)C)cc1`, 8.42% (active).

In the case of `CCc1ccc(-c2nc(CSCC(=O)NC(C)(C)C)c(C)o2)cc1`, the activation was -0.321% (inactive). With `COc1ccc(C2=NN(C(=O)c3ccccc3Cl)C(c3cccc(OC)c3OC)C2)cc1OC` (stereo not given) the figure was -0.321% (inactive); with `CC(C)C(=O)NNS(=O)(=O)c1ccc([N+](=O)[O-])cc1`, 6.82% (active).

Turning to `COc1ccccc1NC(=O)NCc1nc(-c2ccc(OC)c(OC)c2)no1`, the activation was 7.48% (active). With `COc1ccc(Cn2ccnc2SCC(=O)NCc2ccco2)cc1` the figure was 0.251% (inactive); with `CC1=C(C(=O)Nc2ccccc2C(F)(F)F)C(c2ccccn2)C2=C(CC(C)(C)CC2=O)N1` (stereo not given), 0.421% (inactive). With `O=C(CCN1CCN(C/C=C/c2ccccc2)CC1)Nc1ccc(Br)cc1` the figure was 1.05% (inactive); with `O=C1CCN(Cc2cc(F)cc(F)c2)CCN1Cc1ccc(Cl)s1`, -0.0282% (inactive).

In the case of `O=S(=O)(NC1CCCCC1)c1ccc(S(=O)(=O)n2cnc3ccccc32)cc1`, the activation is 3.37% (inactive). As for `COc1cc(OC)cc(C(=O)Nc2ccc3c4c(cccc24)CC3)c1`, the activation is 16.6% (active). For the molecule `COCCn1c(C)cc(C(=O)CSc2nnc(-c3ccccc3)o2)c1C`, the activation is 9.35% (active).

With `CCN1/C(=C/c2ccc3cc(C)ccc3[n+]2CC)Sc2ccc(OC)cc21`, the activation was 1.84% (inactive). With `N#Cc1c(SCC(=O)Nc2ccc(Br)cc2)nsc1SCC(=O)Nc1ccc(Br)cc1` the figure was -0.245% (inactive); with `CCOc1ccc(C2=C(C(=O)CC)Sc3nnc(CC)n3N2C(=O)CC)cc1`, -0.342% (inactive). In the case of `Cc1ccc2c(c1)N(C(=O)Cn1cc(-c3ccccc3)c(N(C)C)n1)CCO2`, the activation was -0.0851% (inactive).

As for `Cc1ccc(C2=N/C(=C\c3cccc(Cl)c3)C(=O)O2)cc1`, the activation was -1.7% (inactive). With `CCCCN1C(=O)S/C(=C\c2ccc(O)c([N+](=O)[O-])c2)C1=O`, the activation is -1.5% (inactive). `O=C(COc1ccc(CO)cc1)Nc1ccc(Cl)c(Cl)c1`: the activation is 8.11% (active). Turning to `COCCNc1nc2nonc2nc1N(C)Cc1ccncc1C`, the activation is 8.73% (active). With `Cc1c2cnn(CC(=O)NCC(C)c3ccccc3)c(=O)c2c(C)n1Cc1ccccc1` (stereo not given) the figure was -0.872% (inactive); with `CCOC(=O)c1ccc(NC(=O)CSc2nc(NCc3ccc(Cl)cc3)c3ccccc3n2)cc1`, -0.895% (inactive). With `CCN(CC)c1nc(Nc2ccccc2)nc(N2CCOCC2)n1` the figure was -0.263% (inactive); with `CC(=O)c1cccc(-c2nc(Nc3ccc(Oc4ccccc4)cc3)c3ncn(-c4ccsc4)c3n2)c1`, 5.34% (active); with `CC(C)(C)C1(O)CC(=O)C(=O)NN1c1ccccc1` (stereo not given), -0.103% (inactive). With `O=C(COc1ccc([N+](=O)[O-])cc1)Nc1cccc(Br)c1` the figure was 0.574% (inactive).

Take `COc1ccc([C@H](O)[C@@H]2CCCN(C(=O)OC(C)(C)C)C2)cc1`: the activation is 0.253% (inactive). For the molecule `CCCCCC(=O)OCCNC(=O)c1cc2ccccc2oc1=O`, the activation was -0.976% (inactive). With `O=C(CCS(=O)(=O)c1cccc2nsnc12)N1CCCCCC1` the figure was -0.702% (inactive). With `Cc1ccc(C(=O)NCC(=O)OCC(=O)N(C(C)C)C(C)C)cc1C` the figure was -0.906% (inactive). With `Cc1ccc(S(=O)(=O)NCc2nc3nc(C)cc(C)n3n2)cc1` the figure was 10.6% (active); with `Cc1sc2ncnc(SC3CCCCN(C(=O)c4ccc(F)cc4)C3=O)c2c1C` (stereo not given), 2.61% (inactive); with `CCOC(=O)c1c(NC(=O)CSc2nc3ccccc3[nH]2)sc2c1CCC2`, -0.467% (inactive). Regarding `O=C(N/N=C\c1ccccc1)c1ccccn1`, the activation is -3.62% (inactive). With `COCCNC(=O)c1cn(C[C@H]2CCCN(C(=O)c3conc3C)C2)nn1` the figure was 1.06% (inactive); with `O=C1CCC(CCC(=O)N2CCCC2)(Cc2cccc3ccccc23)N1` (stereo not given), 0.278% (inactive). With `CCc1cc2c(=O)c(-c3ccc4c(c3)OCO4)c(C)oc2cc1OC1OC(CO)C(O)C(O)C1O` (stereo not given) the figure was 0.749% (inactive); with `Cc1ccc(-c2nc(CCNC(=O)c3cccs3)cs2)cc1`, -1.14% (inactive); with `O=C(N/N=C\C=C\c1ccccc1)c1ccccn1`, 8.89% (active).

`COc1ccc(-c2c(C)oc3cc(OC)ccc3c2=O)cc1`: the activation was 0.167% (inactive). Take `O=C(CN1C(=O)NC2(CCCCCC2)C1=O)Nc1ccc(S(=O)(=O)N2CCCC2)cc1`: the activation is 1.73% (inactive). In the case of `CCc1ccc(CN(C)C(=O)CC2(c3ccccc3Cl)CC(=O)N(C)C2=O)cc1` (stereo not given), the activation is 0.519% (inactive). With `Cc1ccc(OCC(=O)Nc2nncs2)cc1` the figure was 0.547% (inactive).
